From PubChem BioAssay (Tox21)
Inconclusive results are not listed. Entries that show only a call come without a potency. Calls of active or inactive are those of the source. Calls come from the whole dose curve; as a rule, active = well fitted cell-killing curve with a large enough effect in the repeat runs; inconclusive = weak or mixed curves; inactive = flat fitted curve, though single readings scatter.

Assay: qHTS assay to identify small molecule antagonists of the estrogen related receptor (ERR) signaling pathway from Tox21 library - cell viability counter screen (AID 1224834); note: nearly all actives have a fitted effect of over 30% in size
Settings: ERR reporter cells viability, CellTiter-Fluor, 17.5 h; series mostly up to 92.4 µM
Method in brief: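 CellTiter-Fluor fluorescence, read after 30 min at 37 C, measures viability of ERR cells. Cells plated at 2,000/well and incubated 6 h before pin-tool compound addition, then exposed 17.5 hours at 37 C.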

With CC(C)(C)c1nnc(NS(=O)(=O)c2ccccc2)s1 as the compound, how does the Potency read?
The Potency was “inactive”.

Which Potency does the source give for c1ccc(CC2=NCCN2)cc1 here?
The Potency was “inactive”.

For CCCCCCCCCCCCN(CCCCCCCCCCCC)CCCCCCCCCCCC, which Potency is on record?
The Potency was “inactive”.

With COC(C)(C)CCCC(C)CC=O (stereo not drawn) as the compound, how does the Potency read?
The Potency was “inactive”.

For C=CCS(=O)(=O)O, which Potency is on record?
Its Potency is “inactive”.

Which Potency does the source give for COCCCOCCCOC here?
The Potency was “inactive”.

For NS(=O)(=O)c1ccc(C(=O)O)cc1, which Potency is on record?
The Potency was “inactive”.

Which Potency does the source give for COc1c(N2C[C@@H]3CCCN[C@@H]3C2)c(F)cc2c(=O)c(C(=O)O)cn(C3CC3)c12 here?
The Potency was “inactive”.

For COC(=O)c1ccc(C)cc1C1=NC(C)(C(C)C)C(=O)N1 (stereo not drawn), which Potency is on record?
Its Potency is “inactive”.

For CS(=O)(=O)O, which Potency is on record?
Its Potency is “inactive”.

For CC(=O)c1ccccc1O, which Potency is on record?
The Potency was “inactive”.

For Cc1ccc(C#N)cc1, which Potency is on record?
The Potency was “inactive”.

With O=C(O)c1ccccc1OP(=O)(O)O as the compound, how does the Potency read?
Its Potency is “inactive”.

Which Potency does the source give for O=c1[nH]c(=O)n([C@H]2C[C@H](O)[C@@H](CO)O2)cc1I here?
The Potency was “inactive”.

For CC(C)NC(=O)NC(C)C, which Potency is on record?
The Potency was “inactive”.

With CCOC(=O)[C@H](CCc1ccccc1)N[C@@H](C)C(=O)N1[C@H](C(=O)O)C[C@@H]2CCC[C@@H]21 as the compound, how does the Potency read?
The Potency was “inactive”.

Which Potency does the source give for COc1cc(C(=O)N2CCCCCCC2)cc(OC)c1OC here?
The Potency was “inactive”.

Which Potency does the source give for O=C(O)CCCc1ccccc1 here?
Its Potency is “inactive”.

With CO/N=C(/C(=O)N[C@@H]1C(=O)N2C(C(=O)OCOC(=O)C(C)(C)C)=C(C)CS[C@H]12)c1csc(N)n1 as the compound, how does the Potency read?
Its Potency is “inactive”.

With Cc1cc2c(cc1S(N)(=O)=O)S(=O)(=O)CCC2 as the compound, how does the Potency read?
The Potency was “inactive”.

Which Potency does the source give for Cc1cc(O)cc2c1O[C@](C)(CCC[C@H](C)CCC[C@H](C)CCCC(C)C)CC2 here?
The Potency was “inactive”.

Which Potency does the source give for CCOC(=O)c1c(C)n(C)c2ccc(O)cc12 here?
The Potency was “inactive”.

Which Potency does the source give for O=C(CCCN1CCN(c2ccccn2)CC1)c1ccc(F)cc1 here?
The Potency was “inactive”.
